For this assay, the target named is Glucose transporter (Leishmania mexicana) (UniProt O61059). In words: ST_JUDE_LEISH: Cytotoxicity at 2uM final concentration against transgenic Leishmania Mexicana promastigotes LmGT2 that are glucose transport deficient and complemented with the L. Mexicana glucose transporter 2. Activity is measured by DNA content using SYBR green in vitro. Type of assay: functional.
For orientation: inhibition means the drop in the measured response relative to a control, in per cent. For `COc1ccc(CNCc2ccccc2)cc1-c1ccc(OC)c(S(=O)(=O)NCCN2CCCC2)c1`, the inhibition stood at 3.45%.

Consider `COc1cc2nc(N3CCC(CNC(=O)c4ccc(-c5ccc(C(=O)N(C)C)cc5OCCN(C)C)cc4)CC3)nc(N)c2cc1OC`, for which the inhibition is 0.37%.

Turning to `CCOc1ccc2[nH]c(C)cc(=NN=Cc3cccc(F)c3)c2c1`, the inhibition was 0.95%.

With `CN1CCN(c2nsc3ccc(-c4ccc(NC(=O)Nc5ccccc5)cc4)cc23)CC1`, the inhibition amounted to 0.99%.

Regarding `Nc1nc(NCC2CCC(CNS(=O)(=O)c3cccc4ccccc34)CC2)nc2ccccc12` (centres undefined), the inhibition was 1.21%.

As for `Cc1cccc2nc(-c3cccc(-c4cccc(C(=O)NCc5nccn5C)c4)c3)[nH]c12`, the inhibition stood at 10.2%.

Take `NC1CCN(Cc2cccc(-c3ccc(-c4nc5cc(F)ccc5[nH]4)cc3)c2)C1` (centres undefined): the inhibition was -0.29%.

As to `COc1cc(NC(=O)C(c2ccc(Cl)cc2)C(C)C)cc(OC)c1OC` (centres undefined), the inhibition came to 5.89%.

For `Nc1c2c(nc3ccc(Oc4ccc(Cl)cc4)cc13)CCCC2`, the inhibition worked out at 40.5%.

In the case of `COc1ccc(C(=O)Nc2ccc(Cl)cc2C(=O)Nc2ccncc2)cc1`, the inhibition is -0.77%.

With `Cc1cccc2nc(-c3ccc(-c4cccc(NC(=O)c5cnn6cccnc56)c4)cc3)[nH]c12`, the inhibition is 8.93%.

As to `CCn1c(Sc2ccc([N+](=O)[O-])c(C#N)c2)nnc1-c1ccc(Cl)cc1`, the inhibition was determined as 12.8%.

As for `CCCC(=O)NC(c1cccs1)c1cc(Cl)c2cccnc2c1O` (centres undefined), the inhibition is -0.61%.

Take `CC(C)N1CCN(C(=O)c2ccc(CNCCCN3CCN(c4ccccc4C(F)(F)F)CC3)s2)CC1`: the inhibition worked out at 4.26%.

As for `Cc1ccc2c(c1)C1(CC(=O)N(CCc3scnc3C)C1=O)C(=O)N2Cc1ccccc1` (centres undefined), the inhibition came out at 3.42%.

Turning to `CC1(C)Cc2c(oc3ncn(CCn4cnc5oc6c(c5c4=N)CC(C)(C)SC6)c(=N)c23)CS1`, the inhibition was -0.4%.

Consider `Cc1c(Br)cc2nc(-c3ccc(C(=O)NC4CCN(Cc5ccccc5)CC4)cc3)[nH]c2c1C`, for which the inhibition was 0.51%.

On to `COc1ccc(-c2cc(-c3ccc(S(C)(=O)=O)cc3)cnc2N)cn1`, for which the inhibition was 3.66%.

Consider `COc1cc(Nc2ccc3cc(S(=O)(=O)N4CCCCC4C)ccc3n2)cc(OC)c1OC` (centres undefined), for which the inhibition turned out to be 0.58%.

For `O=C(Nc1cccc(CN2CCN(Cc3ccc(O)cc3)CC2)c1)c1cccc(C(F)(F)F)c1`, the inhibition was 4.56%.

In the case of `Cc1cccc(NC(=S)NC2CCN(CCCCCNC(=O)/C=C/c3ccc(Cl)c(Cl)c3)CC2)c1`, the inhibition was found to be 0.99%.

As for `Fc1ccc2[nH]cc(CCNCc3ccc(-c4cccc(-c5nc6ccccc6[nH]5)c4)cc3)c2c1`, the inhibition worked out at 3.56%.

Turning to `Cc1cc2nc(-c3ccc(C(=O)NC4CCN(Cc5ccccc5)CC4)s3)[nH]c2cc1C`, the inhibition worked out at 2.98%.

As to `CC(C)c1cccc(OCC2CCN(c3ccc(C(=O)Nc4ccccc4)cn3)CC2)c1`, the inhibition came out at 9.04%.

`O=C(Cc1cccc(Cl)c1)Nc1cccc(-c2c[nH]c3nc(Nc4cccc(OCc5ccccc5)c4)ncc23)c1`: the inhibition was 5.74%.

For the compound `COc1cc(C(=O)NC2CC(C)(C)NC(C)(C)C2)ccc1-c1cc2cc(Cl)c(Cl)cc2[nH]1`, the inhibition was 2.02%.

On to `COC(=O)c1cccc(CNCc2ccc(-c3ccc(-c4nc5cc(C(F)(F)F)ccc5[nH]4)s3)cc2)c1`, for which the inhibition was 0.84%.

For `CCC(C)(CC)C(=O)n1ncc2c3c(N)nc(N)nc3ccc21`, the inhibition stood at 58.6%.

Regarding `CNC(=O)c1cc(F)c(F)cc1Nc1nc(Nc2cccc(CS(C)(=O)=O)c2)ncc1Cl`, the inhibition stood at 2.49%.

For `Cc1cc(=NN=Cc2ccc(F)cc2)c2cc(F)ccc2[nH]1`, the inhibition was -7.33%.

As for `O=C(/C=C/c1ccc(Cl)cc1)NCCCCCN1CCCC(C(=O)Nc2cccc(Cl)c2)C1` (centres undefined), the inhibition came to 3.91%.

With `Cc1cc(N(C)C)nc(Nc2ccc(NC(=O)CCc3ccccc3)cc2)n1`, the inhibition stood at 2.1%.

In the case of `O=C(NCCN1CCCc2ccccc21)C1CCN(c2nc(-c3ccc(Cl)cc3)no2)CC1`, the inhibition is -2.23%.

For the compound `CCc1nc2nc(C)cc(Nc3cc(C)cc(C)c3)n2n1`, the inhibition is 3.36%.

For the compound `COc1cc2ncnc(Nc3ccc(Br)c(Cl)c3)c2cc1OC`, the inhibition came out at 3.09%.

`Cc1cccc2nc(-c3ccc(-c4ccc(CNCC5CCCO5)cc4)cc3)[nH]c12` (centres undefined): the inhibition came to 6.42%.

As to `O=C(C=Cc1cccc(F)c1)NC1CCC(CCN2CCc3ccc(-c4cnccn4)cc3CC2)CC1` (centres undefined), the inhibition came to 13.1%.

Regarding `CC(C)C1=NC(=O)c2cc([N+](=O)[O-])ccc2CN1`, the inhibition stood at 2.11%.

Turning to `Cn1c(NC(=O)C2CCC(CNC(=O)c3ccc(O)c(-c4ccc(Cl)c(Cl)c4)c3)CC2)nc2ccccc21` (centres undefined), the inhibition amounted to 0.36%.
